# Legend:
# Test in all cases: DAPPL (digital affinity profiling via proximity ligation, sequencing); 10 mM Tris-HCl pH 7.5, 50 mM NaCl, 1 mM DTT, 4% glycerol, room temperature, 30 min; GST-TFs on glutathione beads, 16-mer random dsDNA library, 0.1% formaldehyde crosslink after washing; high values mean tight binding
# [1] = molecular target: T1, FLI1 (Homo sapiens, UniProt Q01543 1-452); settings: protein: recombinant; tags: N-terminal GST; dsDNA, one strand shown
# T1 sequence: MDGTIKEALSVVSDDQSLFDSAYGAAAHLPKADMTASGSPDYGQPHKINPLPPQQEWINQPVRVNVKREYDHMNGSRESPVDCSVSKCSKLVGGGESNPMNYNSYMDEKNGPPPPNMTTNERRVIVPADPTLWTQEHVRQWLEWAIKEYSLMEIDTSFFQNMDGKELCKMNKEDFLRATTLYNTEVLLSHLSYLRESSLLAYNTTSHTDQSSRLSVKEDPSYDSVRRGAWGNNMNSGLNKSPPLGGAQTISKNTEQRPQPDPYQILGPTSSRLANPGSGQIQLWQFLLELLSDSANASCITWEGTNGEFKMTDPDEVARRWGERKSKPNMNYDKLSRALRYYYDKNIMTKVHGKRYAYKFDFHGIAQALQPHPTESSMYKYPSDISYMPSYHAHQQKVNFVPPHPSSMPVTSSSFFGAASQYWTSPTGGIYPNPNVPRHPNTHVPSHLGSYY
# Summary of the method: (§1)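 Binding signal is defined as a hexamer's read frequency for one factor over its frequency for the tag-only sample. To obtain reads, GST-fused human transcription factors were expressed in yeast, captured on glutathione beads, barcoded with DNA and pooled with that sample. Pools met 200 nmole of a 16-mer random double-stranded DNA library in Tris/NaCl/DTT/glycerol buffer for 30 min at room temperature before washing, 0.1% formaldehyde crosslinking, proximity ligation (BsaI/T4 ligase, 1 h, 37 °C), PCR and Illumina NextSeq500 sequencing.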
# [2] = molecular target: T2, ELK1 (Homo sapiens, UniProt P19419 1-428); settings: protein: recombinant; tags: N-terminal GST; dsDNA, one strand shown
# T2 sequence: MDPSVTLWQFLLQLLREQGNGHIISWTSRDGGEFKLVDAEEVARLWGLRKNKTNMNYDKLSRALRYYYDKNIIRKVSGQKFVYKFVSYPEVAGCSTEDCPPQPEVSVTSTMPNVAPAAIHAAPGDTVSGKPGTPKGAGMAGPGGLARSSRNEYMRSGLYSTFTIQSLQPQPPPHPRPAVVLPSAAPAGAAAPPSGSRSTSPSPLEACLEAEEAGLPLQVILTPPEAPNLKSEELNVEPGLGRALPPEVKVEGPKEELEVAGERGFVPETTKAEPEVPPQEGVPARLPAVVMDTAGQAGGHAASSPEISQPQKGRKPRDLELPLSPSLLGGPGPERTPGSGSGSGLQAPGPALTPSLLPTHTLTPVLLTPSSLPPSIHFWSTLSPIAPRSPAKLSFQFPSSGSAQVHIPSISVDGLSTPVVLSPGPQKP
# Summary of the method: as §1
# [3] = molecular target: T3, GABPA (Homo sapiens, UniProt Q06546 1-454); settings: protein: recombinant; tags: N-terminal GST; dsDNA, one strand shown
# T3 sequence: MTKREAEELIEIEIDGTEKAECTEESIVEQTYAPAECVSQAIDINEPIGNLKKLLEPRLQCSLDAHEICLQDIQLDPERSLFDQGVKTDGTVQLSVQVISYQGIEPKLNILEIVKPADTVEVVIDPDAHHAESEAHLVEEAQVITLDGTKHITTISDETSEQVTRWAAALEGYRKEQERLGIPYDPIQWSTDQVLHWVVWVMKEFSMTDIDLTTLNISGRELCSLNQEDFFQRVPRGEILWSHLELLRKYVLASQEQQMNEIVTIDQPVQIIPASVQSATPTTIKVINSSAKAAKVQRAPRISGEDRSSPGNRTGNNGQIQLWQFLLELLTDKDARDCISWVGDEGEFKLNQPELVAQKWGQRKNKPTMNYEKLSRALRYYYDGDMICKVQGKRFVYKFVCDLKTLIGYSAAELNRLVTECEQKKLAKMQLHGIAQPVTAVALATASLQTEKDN
# Summary of the method: as §1
# [4] = molecular target: T4, ERG (Homo sapiens, UniProt P11308 1-479); settings: protein: recombinant; tags: N-terminal GST; dsDNA, one strand shown
# T4 sequence: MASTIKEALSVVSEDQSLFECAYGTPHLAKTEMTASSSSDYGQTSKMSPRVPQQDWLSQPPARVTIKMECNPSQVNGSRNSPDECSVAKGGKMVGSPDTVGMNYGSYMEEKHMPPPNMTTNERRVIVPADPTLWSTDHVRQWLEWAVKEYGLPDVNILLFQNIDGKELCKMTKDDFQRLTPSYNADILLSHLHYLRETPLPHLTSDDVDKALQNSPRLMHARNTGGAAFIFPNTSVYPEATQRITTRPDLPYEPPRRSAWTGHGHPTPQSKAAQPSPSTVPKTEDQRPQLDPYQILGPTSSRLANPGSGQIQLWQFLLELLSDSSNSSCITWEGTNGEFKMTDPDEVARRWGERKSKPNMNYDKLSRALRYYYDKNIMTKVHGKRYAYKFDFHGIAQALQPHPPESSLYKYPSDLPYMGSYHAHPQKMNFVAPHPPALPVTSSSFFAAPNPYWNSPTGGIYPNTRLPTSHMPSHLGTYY
# Summary of the method: as §1
# [5] = molecular target: ELF1 (Homo sapiens, UniProt P32519 1-619); settings: protein: recombinant; tags: N-terminal GST; dsDNA, one strand shown
# Chain of ELF1 (P32519 whole entry): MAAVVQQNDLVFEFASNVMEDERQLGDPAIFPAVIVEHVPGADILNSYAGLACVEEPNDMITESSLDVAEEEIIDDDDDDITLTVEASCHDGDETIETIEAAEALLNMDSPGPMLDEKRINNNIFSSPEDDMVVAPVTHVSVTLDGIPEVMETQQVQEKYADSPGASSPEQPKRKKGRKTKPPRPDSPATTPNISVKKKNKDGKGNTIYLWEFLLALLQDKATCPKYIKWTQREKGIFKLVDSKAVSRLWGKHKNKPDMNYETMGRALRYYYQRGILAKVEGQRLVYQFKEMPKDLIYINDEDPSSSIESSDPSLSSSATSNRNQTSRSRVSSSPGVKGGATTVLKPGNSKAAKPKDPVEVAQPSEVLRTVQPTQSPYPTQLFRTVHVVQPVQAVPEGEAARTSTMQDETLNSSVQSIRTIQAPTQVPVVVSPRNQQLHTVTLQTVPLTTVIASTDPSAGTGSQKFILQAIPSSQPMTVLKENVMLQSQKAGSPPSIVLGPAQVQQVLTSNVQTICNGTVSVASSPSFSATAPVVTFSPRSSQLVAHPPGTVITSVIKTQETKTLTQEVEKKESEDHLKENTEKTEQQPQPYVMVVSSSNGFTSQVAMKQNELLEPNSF
# Summary of the method: as §1
# [6] = molecular target: T5, EHF (Homo sapiens, UniProt Q9NZC4 1-300); settings: protein: recombinant; tags: N-terminal GST; dsDNA, one strand shown
# T5 sequence: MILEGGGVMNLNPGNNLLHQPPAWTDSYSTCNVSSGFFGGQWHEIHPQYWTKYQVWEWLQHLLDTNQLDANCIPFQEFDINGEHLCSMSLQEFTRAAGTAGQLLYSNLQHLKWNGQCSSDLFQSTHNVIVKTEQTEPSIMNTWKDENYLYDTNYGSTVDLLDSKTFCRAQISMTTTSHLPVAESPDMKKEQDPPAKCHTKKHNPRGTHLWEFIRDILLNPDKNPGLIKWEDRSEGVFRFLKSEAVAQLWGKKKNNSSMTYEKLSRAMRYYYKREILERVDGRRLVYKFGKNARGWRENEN
# Summary of the method: as §1
# [7] = molecular target: SPI1 (Homo sapiens, UniProt P17947 1-270); settings: protein: recombinant; tags: N-terminal GST; dsDNA, one strand shown
# Summary of the method: as §1
# [8] = molecular target: SPIB (Homo sapiens, UniProt Q01892 1-262); settings: protein: recombinant; tags: N-terminal GST; dsDNA, one strand shown
# Chain of SPIB (Q01892 whole entry): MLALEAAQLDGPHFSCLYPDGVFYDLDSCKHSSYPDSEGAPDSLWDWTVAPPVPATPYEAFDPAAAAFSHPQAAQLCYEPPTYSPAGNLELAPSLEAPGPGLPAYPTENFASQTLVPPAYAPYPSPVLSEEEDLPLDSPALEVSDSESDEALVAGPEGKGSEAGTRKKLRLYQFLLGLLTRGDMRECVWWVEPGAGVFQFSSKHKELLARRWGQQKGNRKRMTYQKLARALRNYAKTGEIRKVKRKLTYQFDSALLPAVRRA
# Summary of the method: as §1
# [9] = molecular target: T6, ELK3 (Homo sapiens, UniProt P41970 1-407); settings: protein: recombinant; tags: N-terminal GST; dsDNA, one strand shown
# T6 sequence: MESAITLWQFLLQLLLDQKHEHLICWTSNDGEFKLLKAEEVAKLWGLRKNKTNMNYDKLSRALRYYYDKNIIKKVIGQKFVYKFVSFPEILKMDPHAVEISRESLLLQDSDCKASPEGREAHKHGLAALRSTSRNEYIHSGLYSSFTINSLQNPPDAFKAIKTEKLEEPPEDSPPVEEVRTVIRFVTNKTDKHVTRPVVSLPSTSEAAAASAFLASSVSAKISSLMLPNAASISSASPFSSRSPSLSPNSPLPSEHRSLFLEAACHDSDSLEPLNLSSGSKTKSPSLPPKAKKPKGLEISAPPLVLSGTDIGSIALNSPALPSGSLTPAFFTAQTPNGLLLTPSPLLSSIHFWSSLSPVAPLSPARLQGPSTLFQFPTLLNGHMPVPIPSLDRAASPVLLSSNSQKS
# Summary of the method: as §1
# [10] = molecular target: T7, FEV (Homo sapiens, UniProt Q99581 1-238); settings: protein: recombinant; tags: N-terminal GST; dsDNA, one strand shown
# T7 sequence: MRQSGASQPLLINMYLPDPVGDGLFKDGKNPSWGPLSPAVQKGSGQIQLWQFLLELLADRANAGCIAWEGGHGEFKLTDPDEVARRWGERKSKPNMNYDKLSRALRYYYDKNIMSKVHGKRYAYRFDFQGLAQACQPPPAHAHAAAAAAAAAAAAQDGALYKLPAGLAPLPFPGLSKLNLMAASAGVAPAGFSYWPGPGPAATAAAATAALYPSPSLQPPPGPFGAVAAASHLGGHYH
# Summary of the method: as §1
# [11] = molecular target: ETV5 (Homo sapiens, UniProt P41161 1-510); settings: protein: recombinant; tags: N-terminal GST; dsDNA, one strand shown
# Chain of ETV5 (P41161 whole entry): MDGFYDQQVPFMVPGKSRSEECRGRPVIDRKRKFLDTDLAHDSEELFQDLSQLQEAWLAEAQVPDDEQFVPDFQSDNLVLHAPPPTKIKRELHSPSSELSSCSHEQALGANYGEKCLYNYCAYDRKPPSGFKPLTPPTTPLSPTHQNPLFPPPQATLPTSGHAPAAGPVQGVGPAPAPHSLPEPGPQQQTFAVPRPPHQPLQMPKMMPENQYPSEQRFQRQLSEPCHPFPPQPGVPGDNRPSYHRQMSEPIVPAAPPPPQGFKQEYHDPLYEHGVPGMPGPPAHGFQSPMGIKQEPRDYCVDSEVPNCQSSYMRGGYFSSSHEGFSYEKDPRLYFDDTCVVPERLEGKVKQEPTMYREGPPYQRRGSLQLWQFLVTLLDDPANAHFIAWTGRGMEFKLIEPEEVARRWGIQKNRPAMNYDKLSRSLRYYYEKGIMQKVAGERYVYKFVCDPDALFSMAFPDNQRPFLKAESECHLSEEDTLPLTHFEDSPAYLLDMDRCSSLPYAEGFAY
# Summary of the method: as §1
# [12] = molecular target: HSF1 (Homo sapiens, UniProt Q00613 1-529); settings: protein: recombinant; tags: N-terminal GST; chain copies: 3; dsDNA, one strand shown
# Chain of HSF1 (Q00613 whole entry): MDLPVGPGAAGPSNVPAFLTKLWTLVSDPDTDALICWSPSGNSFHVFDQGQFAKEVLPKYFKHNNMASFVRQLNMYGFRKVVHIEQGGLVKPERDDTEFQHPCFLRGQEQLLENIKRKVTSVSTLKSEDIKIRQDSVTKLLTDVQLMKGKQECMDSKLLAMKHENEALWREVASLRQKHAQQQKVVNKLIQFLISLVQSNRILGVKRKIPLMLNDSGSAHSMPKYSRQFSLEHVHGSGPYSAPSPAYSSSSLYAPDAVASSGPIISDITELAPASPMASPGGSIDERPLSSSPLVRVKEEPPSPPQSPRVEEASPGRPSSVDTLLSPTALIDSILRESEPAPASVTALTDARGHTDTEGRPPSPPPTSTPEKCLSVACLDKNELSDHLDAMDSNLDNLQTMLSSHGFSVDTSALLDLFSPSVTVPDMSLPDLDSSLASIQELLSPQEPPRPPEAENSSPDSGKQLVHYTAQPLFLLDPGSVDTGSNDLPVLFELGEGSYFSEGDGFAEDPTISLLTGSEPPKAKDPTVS
# Summary of the method: as §1
# [13] = molecular target: T8, SPIC (Homo sapiens, UniProt Q8N5J4 1-248); settings: protein: recombinant; tags: N-terminal GST; dsDNA, one strand shown
# T8 sequence: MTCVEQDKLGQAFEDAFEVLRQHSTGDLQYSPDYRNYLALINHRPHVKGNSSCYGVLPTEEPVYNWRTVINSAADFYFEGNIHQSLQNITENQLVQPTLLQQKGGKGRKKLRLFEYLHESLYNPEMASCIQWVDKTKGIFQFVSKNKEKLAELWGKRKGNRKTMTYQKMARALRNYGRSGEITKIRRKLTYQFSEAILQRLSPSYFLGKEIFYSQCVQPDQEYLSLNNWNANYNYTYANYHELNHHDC
# Summary of the method: as §1
# [14] = molecular target: ELF4 (Homo sapiens, UniProt Q99607 1-663); settings: protein: recombinant; tags: N-terminal GST; dsDNA, one strand shown
# Chain of ELF4 (Q99607 whole entry): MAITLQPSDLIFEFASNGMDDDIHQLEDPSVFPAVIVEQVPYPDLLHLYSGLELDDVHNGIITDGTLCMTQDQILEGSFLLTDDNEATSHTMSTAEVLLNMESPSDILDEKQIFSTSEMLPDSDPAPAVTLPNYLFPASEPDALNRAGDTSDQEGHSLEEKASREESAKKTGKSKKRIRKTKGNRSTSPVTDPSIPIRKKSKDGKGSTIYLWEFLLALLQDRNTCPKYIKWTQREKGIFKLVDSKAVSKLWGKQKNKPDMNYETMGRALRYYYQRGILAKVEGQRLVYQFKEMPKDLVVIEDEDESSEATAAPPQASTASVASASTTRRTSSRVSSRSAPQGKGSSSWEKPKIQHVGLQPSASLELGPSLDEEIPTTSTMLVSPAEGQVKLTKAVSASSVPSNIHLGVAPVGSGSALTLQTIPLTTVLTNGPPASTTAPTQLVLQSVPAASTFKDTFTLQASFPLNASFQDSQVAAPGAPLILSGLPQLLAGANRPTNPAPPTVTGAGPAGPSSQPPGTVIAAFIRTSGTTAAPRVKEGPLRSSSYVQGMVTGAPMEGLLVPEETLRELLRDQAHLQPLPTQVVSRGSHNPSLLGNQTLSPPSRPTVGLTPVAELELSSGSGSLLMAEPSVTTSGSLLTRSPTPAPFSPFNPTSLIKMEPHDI
# Summary of the method: as §1
# [15] = molecular target: T9, ELK4 (Homo sapiens, UniProt P28324-2 1-405); settings: protein: recombinant; tags: N-terminal GST; dsDNA, one strand shown
# T9 sequence: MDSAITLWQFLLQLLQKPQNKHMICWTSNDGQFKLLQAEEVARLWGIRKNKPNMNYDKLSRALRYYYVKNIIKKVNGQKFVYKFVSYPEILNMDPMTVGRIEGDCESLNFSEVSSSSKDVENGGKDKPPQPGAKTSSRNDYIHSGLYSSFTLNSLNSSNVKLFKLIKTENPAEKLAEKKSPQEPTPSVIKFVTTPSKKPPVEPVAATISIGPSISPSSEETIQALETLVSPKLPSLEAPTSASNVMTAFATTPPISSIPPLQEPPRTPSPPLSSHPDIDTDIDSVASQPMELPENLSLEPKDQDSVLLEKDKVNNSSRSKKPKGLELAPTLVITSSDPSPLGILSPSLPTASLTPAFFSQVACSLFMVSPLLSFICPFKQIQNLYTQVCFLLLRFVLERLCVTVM
# Summary of the method: as §1
# [16] = molecular target: T10, ELF3 (Homo sapiens, UniProt P78545 1-371); settings: protein: recombinant; tags: N-terminal GST; dsDNA, one strand shown
# T10 sequence: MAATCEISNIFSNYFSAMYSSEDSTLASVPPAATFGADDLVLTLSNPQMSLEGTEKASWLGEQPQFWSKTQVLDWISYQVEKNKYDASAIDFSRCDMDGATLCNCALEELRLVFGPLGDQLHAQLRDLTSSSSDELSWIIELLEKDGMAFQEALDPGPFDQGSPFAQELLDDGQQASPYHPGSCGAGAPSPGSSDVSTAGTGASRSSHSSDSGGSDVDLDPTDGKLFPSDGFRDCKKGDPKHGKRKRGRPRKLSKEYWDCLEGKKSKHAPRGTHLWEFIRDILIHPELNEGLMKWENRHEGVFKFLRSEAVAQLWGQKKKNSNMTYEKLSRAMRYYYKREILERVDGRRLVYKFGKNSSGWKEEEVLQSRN
# Summary of the method: as §1
# [17] = molecular target: CRX (Homo sapiens, UniProt O43186 1-299); settings: protein: recombinant; tags: N-terminal GST; dsDNA, one strand shown
# Chain of CRX (O43186 whole entry): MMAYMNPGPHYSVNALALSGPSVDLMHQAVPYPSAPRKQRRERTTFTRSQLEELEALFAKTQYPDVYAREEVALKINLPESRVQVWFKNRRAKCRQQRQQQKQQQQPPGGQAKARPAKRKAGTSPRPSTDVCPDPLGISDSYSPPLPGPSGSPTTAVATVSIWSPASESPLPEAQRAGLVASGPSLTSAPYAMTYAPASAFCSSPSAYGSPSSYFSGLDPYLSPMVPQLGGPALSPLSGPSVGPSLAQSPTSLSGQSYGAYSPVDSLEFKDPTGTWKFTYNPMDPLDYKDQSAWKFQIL
# Summary of the method: as §1
# [18] = molecular target: ETV1 (Homo sapiens, UniProt P50549 1-477); settings: protein: recombinant; tags: N-terminal GST; dsDNA, one strand shown
# Chain of ETV1 (P50549 whole entry): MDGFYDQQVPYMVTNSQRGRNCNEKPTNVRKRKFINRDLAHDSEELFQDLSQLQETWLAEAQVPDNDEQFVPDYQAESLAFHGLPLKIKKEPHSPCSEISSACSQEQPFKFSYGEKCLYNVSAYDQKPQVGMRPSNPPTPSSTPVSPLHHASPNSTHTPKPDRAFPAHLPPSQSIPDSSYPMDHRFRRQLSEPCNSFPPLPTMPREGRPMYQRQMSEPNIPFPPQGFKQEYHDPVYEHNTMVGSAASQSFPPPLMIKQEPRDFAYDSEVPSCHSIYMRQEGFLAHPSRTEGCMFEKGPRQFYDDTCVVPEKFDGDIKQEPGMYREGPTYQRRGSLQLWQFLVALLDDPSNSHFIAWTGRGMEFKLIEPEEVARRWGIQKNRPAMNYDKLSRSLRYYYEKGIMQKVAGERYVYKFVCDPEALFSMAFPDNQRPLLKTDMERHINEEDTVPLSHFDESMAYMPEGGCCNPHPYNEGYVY
# Summary of the method: as §1
sequence,measurement,setting,value
GTTTAT,binding signal,[1],"1.09 fold enrichment (6-mer frequency, TF over GST control)"
same,binding signal,[2],"1.02 fold enrichment (6-mer frequency, TF over GST control)"
same,binding signal,[3],"1.08 fold enrichment (6-mer frequency, TF over GST control)"
same,binding signal,[4],"1.05 fold enrichment (6-mer frequency, TF over GST control)"
same,binding signal,[5],"1.06 fold enrichment (6-mer frequency, TF over GST control)"
same,binding signal,[6],"1.06 fold enrichment (6-mer frequency, TF over GST control)"
same,binding signal,[7],"1.07 fold enrichment (6-mer frequency, TF over GST control)"
same,binding signal,[8],"1.1 fold enrichment (6-mer frequency, TF over GST control)"
same,binding signal,[9],"1.12 fold enrichment (6-mer frequency, TF over GST control)"
same,binding signal,[10],"1.02 fold enrichment (6-mer frequency, TF over GST control)"
same,binding signal,[11],"1.07 fold enrichment (6-mer frequency, TF over GST control)"
same,binding signal,[12],"1.14 fold enrichment (6-mer frequency, TF over GST control)"
same,binding signal,[13],"1.12 fold enrichment (6-mer frequency, TF over GST control)"
same,binding signal,[14],"1.07 fold enrichment (6-mer frequency, TF over GST control)"
same,binding signal,[15],"1.05 fold enrichment (6-mer frequency, TF over GST control)"
same,binding signal,[16],"1.27 fold enrichment (6-mer frequency, TF over GST control)"
same,binding signal,[17],"1.33 fold enrichment (6-mer frequency, TF over GST control)"
same,binding signal,[18],"1.03 fold enrichment (6-mer frequency, TF over GST control)"

# Reference: paper PMC7862700, “An all-to-all approach to the identification of sequence-specific readers for epigenetic DNA modifications on cytosine”
